Results as given in PubChem BioAssay (Tox21).
Values joined by “and” are separate entries in the source; they are usually repeats but may differ in a detail not shown here. Equal values may be shown once. Records with an inconclusive call do not appear. Where a call stands in place of a potency, no number is given. Where a structure was tested more than once in an assay, its records may differ in their call. Active and inactive are the calls of the source. Unless noted, the call rests on the fitted dose curve; in most records, active means well fitted curve in the direction sought with a large enough effect in the repeat runs; inconclusive means weak or mixed curves; inactive means no such curve, though single readings can be large; an effect the other way counts as inactive or inconclusive.

Key:
[1] = qHTS assay to identify small molecule agonists of H2AX (AID 1224845; active means well fitted activation curve with a large enough effect in the signal ratio in the repeat runs, not every such curve was filed as active; the % refers to the signal ratio; further: potency means the concentration at half of the fitted maximal effect)
Procedure, shortened: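 Phospho-H2AX Ser139 measured by HTRF (ex 320 nm; em 665 and 620 nm) after 24 hr antibody incubation. Compounds, 15 concentrations, 0.76% DMSO, were applied to CHO-K1 cells for 3hr at 37C before lysis.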

[2] = qHTS assay to identify small molecule agonists of the hypoxia (HIF-1) signaling pathway (AID 1224846; active means well fitted activation curve with a large enough effect in the signal ratio in the repeat runs, not every such curve was filed as active; the % refers to the signal ratio)
Procedure, shortened: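 HRE-bla ME-180 cells (beta-lactamase reporter under hypoxia response element) were plated at 2,000 cells/well in medium with 0.5% dialyzed FBS, rested 5 hrs, then given compounds in DMSO for 17 hrs at 37C, 5% CO2. Reporter induction was read with CCF4-AM FRET substrate.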

[3] = qHTS assay to identify small molecule agonists of H2AX - cell viability counter screen (AID 1224847; calls by dose curve; further: nearly all actives have a fitted effect of over 30% in size; further: potency means the concentration at half of the fitted maximal effect)
Procedure, shortened: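 Wild-type CHO-K1 cells (10% FBS medium) were plated overnight at 37C, exposed to compounds at 15 concentrations for 3 hr at 37C (0.76% DMSO final), and viability was read as CellTiter-Glo luminescence after 30 min at room temperature.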

[4] = qHTS assay to identify small molecule antagonists of the estrogen related receptor (ERR) signaling pathway from Tox21 library (AID 1224848); further: nearly all actives have a fitted effect of over 50% in size; further: potency means the concentration at half of the fitted maximal effect
Procedure, shortened: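 Reading was by luminescence 30 min after ONE-Glo addition. Before that, ERR cells at 2,000 per well had rested 6 h at 37 C/5% CO2 and then received pin-tooled compounds in DMSO for 18 h at 37 C.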

[5] = qHTS assay to identify small molecule agonists of the estrogen related receptor (ERR) signaling pathway from Tox21 library (AID 1224849; calls by dose curve; further: nearly all actives have a fitted effect of over 15% in size); conditions: ERR reporter cell line, ONE-Glo luciferase, 18 h
Procedure, shortened: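 ERR reporter cell line (NTP) seeded, rested 6 h at 37 C/5% CO2, then pinned with Tox21 compounds in DMSO. After 18 h at 37 C, ONE-Glo luciferase luminescence was read following 30 min at room temperature.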

[6] = qHTS RealTime-Glo MT Cell Viability Assay in HepG2 cells - 24 hour (AID 1224867); further: nearly all actives have a fitted effect of over 50% in size; further: potency means the concentration at half of the fitted maximal effect
Procedure, shortened: (§1)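 Compound treatment began 5 h after plating HepG2 cells (600/well) with NanoLuc luciferase and prosubstrate. Plates stayed at 37 C for 40 h; luminescence was captured at six time points, 0 h through 40 h.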

[7] = qHTS RealTime-Glo MT Cell Viability Assay in HEK293 cells - 32 hour (AID 1224868); further: nearly all actives have a fitted effect of over 50% in size; further: potency means the concentration at half of the fitted maximal effect
Procedure, shortened: (§2)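 Quantitative high-throughput screen of the Tox21 10K library in HEK293: cells and RealTime-Glo reagents plated together, compound added at 5 h, luminescence monitored through 40 h at 37 C.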

[8] = A CellTox Green Cytotoxicity Assay to monitor cytotoxicity in HEK293 cells - 0 hour (AID 1224869); further: nearly all actives have a fitted effect of over 50% in size
Procedure, shortened: (§3)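 HEK293 cells premixed with CellTox Green dye were seeded at 600 cells/well and left 5 h at 37 C/5% CO2 before pin transfer of 23 nL compound in DMSO. Fluorescence from dye bound to dead-cell DNA was read during 40 h treatment.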

[9] = qHTS RealTime-Glo MT Cell Viability Assay in HepG2 cells - 40 hour (AID 1224870); further: nearly all actives have a fitted effect of over 50% in size; further: potency means the concentration at half of the fitted maximal effect
Procedure, shortened: (§4)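 Real-time viability: cells seeded at 600 per well together with NanoLuc and cell-permeant prosubstrate, compounds added after 5 h incubation. Luminescence tracked at 0, 8, 16, 24, 32 and 40 h of exposure.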

[10] = A CellTox Green Cytotoxicity Assay to monitor cytotoxicity in HEK293 cells - 40 hour (AID 1224871); further: nearly all actives have a fitted effect of over 45% in size; further: potency means the concentration at half of the fitted maximal effect
Procedure, shortened: as §3

[11] = qHTS RealTime-Glo MT Cell Viability Assay in HEK293 cells - 16 hour (AID 1224872); further: nearly all actives have a fitted effect of over 50% in size; further: potency means the concentration at half of the fitted maximal effect
Procedure, shortened: as §2

[12] = qHTS RealTime-Glo MT Cell Viability Assay in HepG2 cells - 8 hour (AID 1224873); further: nearly all actives have a fitted effect of over 55% in size; further: potency means the concentration at half of the fitted maximal effect
Procedure, shortened: as §4

[13] = qHTS RealTime-Glo MT Cell Viability Assay in HEK293 cells - 40 hour (AID 1224874); conditions: RealTime-Glo luminescence; max response: stronger effect = lower value; further: nearly all actives have a fitted effect of over 50% in size; further: potency means the concentration at half of the fitted maximal effect
Procedure, shortened: (§5)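 HEK293 cells mixed with RealTime-Glo reagents (NanoLuc plus cell-permeant prosubstrate) at 600 cells/well, preincubated 5 h at 37 C/5% CO2, then given 23 nL compound in DMSO. Nonlytic luminescence from viable cells was read at 0, 8, 16, 24, 32 and 40 h.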

[14] = A CellTox Green Cytotoxicity Assay to monitor cytotoxicity in HEK293 cells - 24 hour (AID 1224875); further: nearly all actives have a fitted effect of over 45% in size; further: potency means the concentration at half of the fitted maximal effect
Procedure, shortened: as §3

[15] = A CellTox Green Cytotoxicity Assay to monitor cytotoxicity in HepG2 cells - 16 hour (AID 1224876); further: nearly all actives have a fitted effect of over 45% in size; further: potency means the concentration at half of the fitted maximal effect
Procedure, shortened: (§6)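 HepG2 cells were seeded together with the CellTox Green dye at 600 cells/well, left 5 h at 37 C/5% CO2, then given compounds in DMSO. Fluorescence from dye bound to dead-cell DNA was read repeatedly over 40 h of treatment at 37 C.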

[16] = qHTS RealTime-Glo MT Cell Viability Assay in HepG2 cells - 32 hour (AID 1224877); further: nearly all actives have a fitted effect of over 55% in size; further: potency means the concentration at half of the fitted maximal effect
Procedure, shortened: as §1

[17] = A CellTox Green Cytotoxicity Assay to monitor cytotoxicity in HepG2 cells - 24 hour (AID 1224878); further: nearly all actives have a fitted effect of over 45% in size; further: potency means the concentration at half of the fitted maximal effect
Procedure, shortened: as §6

[18] = qHTS RealTime-Glo MT Cell Viability Assay in HEK293 cells - 0 hour (AID 1224880)
Procedure, shortened: as §5

[19] = qHTS assay to identify small molecule agonists of the hypoxia (HIF-1) signaling pathway - cell viability counter screen (AID 1224844; calls by dose curve; further: nearly all actives have a fitted effect of over 50% in size; further: potency means the concentration at half of the fitted maximal effect)
Procedure, shortened: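 HRE-bla ME-180 cells in medium with 0.5% dialyzed FBS were preincubated 5 hrs at 37C, exposed to compounds for 17 hrs, then viability was read as CellTiter-Glo luminescence after 30 min at room temperature, in the reporter wells.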

[20] = A CellTox Green Cytotoxicity Assay to monitor cytotoxicity in HepG2 cells - 40 hour (AID 1224879); further: nearly all actives have a fitted effect of over 40% in size; further: potency means the concentration at half of the fitted maximal effect
Procedure, shortened: as §6

SMILES: NP(N)(=O)NC(=O)c1ccc(F)cc1
- Potency [1]: inactive
- outcome [2]: inactive
- Potency [3]: inactive
- Potency [4]: inactive
- activity change, positive = activation ([5]; at 42.5 µM (top of the series)): -0.0729% (inactive)
- Potency [6]: inactive
- Potency [7]: inactive
- Potency [8]: inactive
- Potency [9]: inactive
- Potency [10]: inactive
- Potency [11]: inactive
- Potency [12]: inactive
- max response [13]: 1.36% (inactive)
- Potency [14]: inactive
- Potency [15]: inactive
- Potency [16]: inactive
- Potency [17]: inactive
- outcome [18]: inactive

SMILES: C[CH2][Hg][S]c1ccccc1C(=O)O
- Potency [19]: 616 nM (active) and 1.9 µM (active)
- Potency [1]: 4.01 µM (active)
- Potency [3]: 17.9 µM (active) and 24.7 µM (active)
- Potency [4]: inactive and 16.8 µM (active)
- activity change, positive = activation ([5]; at 42.5 µM (top of the series)): -75.4% (inactive)
- activity change, positive = activation ([5]; at 92.4 µM (top of the series)): -77.1% (inactive)
- Potency [7]: 977 nM (active) and 1.07 µM (active)
- Potency [8]: inactive
- Potency [9]: 2.19 µM (active) and 2.39 µM (active)
- Potency [10]: 6.92 µM (active) and 4.77 µM (active)
- Potency [12]: 3.47 µM (active) and 2.13 µM (active)
- Potency [13]: 871 nM (active) and 952 nM (active)
- Potency [14]: 7.76 µM (active) and 5.35 µM (active)
- Potency [15]: 3.89 µM (active) and 2.39 µM (active)
- Potency [16]: 2.19 µM (active) and 2.13 µM (active)
- Potency [17]: 5.49 µM (active) and 2.39 µM (active)
- Potency [20]: 1.95 µM (active) and 2.13 µM (active)
- outcome [18]: inactive

SMILES: C[C@]12CC[C@H]3[C@@H](CCC4=CC(=O)CC[C@@H]43)[C@@H]1CC[C@@H]2OC(=O)CCc1ccccc1
- Potency [19]: inactive
- Potency [1]: inactive
- outcome [2]: inactive
- Potency [4]: inactive
- activity change, positive = activation ([5]; at 42.5 µM (top of the series)): 10.2% (inactive)
- Potency [7]: inactive
- Potency [8]: inactive
- Potency [9]: inactive
- Potency [11]: inactive
- Potency [12]: inactive
- max response [13]: 0.945% (inactive)
- Potency [14]: inactive
- Potency [15]: inactive
- Potency [16]: inactive
- Potency [17]: inactive
- Potency [20]: inactive
- outcome [18]: inactive

SMILES: CCCCCCCCn1sccc1=O
- Potency [19]: 4.91 µM (active) and 3.63 µM (active)
- Potency [1]: inactive
- Potency [3]: 50.6 µM (active) and 26.5 µM (active)
- Potency [4]: 17.3 µM (active) and 9.05 µM (active)
- activity change, positive = activation ([5]; at 92.4 µM (top of the series)): -82.6% (inactive) and -70% (inactive)
- Potency [6]: 43.7 µM (active) and 16.2 µM (active)
- Potency [7]: 11 µM (active) and 12.9 µM (active)
- Potency [9]: 43.7 µM (active) and 14.5 µM (active)
- Potency [10]: 55.1 µM (active) and 20.4 µM (active)
- Potency [11]: 13.8 µM (active) and 14.5 µM (active)
- Potency [12]: 43.7 µM (active) and 16.2 µM (active)
- Potency [13]: 11 µM (active) and 12.9 µM (active)
- Potency [14]: 55.1 µM (active) and 40.8 µM (active)
- Potency [15]: 55.1 µM (active) and 25.7 µM (active)
- Potency [16]: 43.7 µM (active) and 16.2 µM (active)
- Potency [17]: 49.1 µM (active) and 25.7 µM (active)

SMILES: CC(=O)NNc1ccccc1
- outcome [2]: inactive
- Potency [3]: inactive
- Potency [4]: 4.82 µM (active)
- activity change, positive = activation ([5]; at 92.4 µM (top of the series)): -40.3% (inactive)
- Potency [6]: inactive
- Potency [7]: inactive
- Potency [8]: inactive
- Potency [9]: inactive
- Potency [10]: inactive
- Potency [11]: inactive
- Potency [12]: inactive
- max response [13]: 2.64% (inactive)
- Potency [14]: inactive
- Potency [15]: inactive
- Potency [16]: inactive
- Potency [17]: inactive
- Potency [20]: inactive
- outcome [18]: inactive

SMILES: N#CC(C#N)=Cc1ccc(O)c(O)c1
- outcome [2]: inactive
- Potency [3]: inactive
- Potency [7]: inactive
- Potency [8]: inactive
- Potency [9]: inactive
- Potency [10]: inactive
- Potency [12]: inactive
- max response [13]: -6.83% (inactive)
- Potency [14]: inactive
- Potency [15]: inactive
- Potency [16]: inactive
- Potency [17]: inactive
